AMA1-RON2 inh: qHTS for Inhibitors of AMA1-RON; Towards Development of Antimalarial Drug Lead: Primary Screen; Plasmodium falciparum AMA1 (3D7) - RON2 peptide interaction; AlphaScreen AMA1-biotinylated RON2 peptide binding; Potency, µM (top dose mostly 58.2 µM), without a hit: at the top dose activity change, negative = inhibition, most hits filed as inhibitors; hit rate 0.2% among 360,000; AID 720542, 2013;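 note: 0% = vehicle wells and -100% = peptide control; nearly all actives have a fitted effect of over 45% in size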
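AMA1 (3D7) with his tag at 25 nM final met compounds first, then biotinylated RON2 peptide at 25 nM; detection used donor plus acceptor beads, 10 µg/mL apiece, read by AlphaScreen after 30 min at room temperature.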
Pf growth 96h: Primary qHTS for delayed death inhibitors of the malarial parasite plastid, 96 hour incubation; Potency, µM (doses to about 28.7 µM), for inactives: top-dose activity change, negative = inhibition, usual class: inhibitors; AID 504834, 2011; hit rate 6.9% among 320,000; P. falciparum luciferase reporter growth, 96 h; note: % is set by controls: 0 for no effect and ±100 for the full control effect
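Two-generation exposure (96 h) targets delayed-death phenotype. Reporter parasites carrying integrated firefly luciferase, in red cells at 2% hematocrit and 0.05% parasitemia final, kept at 37 C, 5% CO2; luminescence loss indicates inhibition.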
Pf growth 48h: Primary qHTS for delayed death inhibitors of the malarial parasite plastid, 48 hour incubation; AID 504832, 2011; hit rate 5.9% among 310,000; P. falciparum luciferase growth in erythrocytes, 48 h; Potency, µM (series often up to 28.7 µM), without a hit: top-dose activity change, negative = inhibition, most hits filed as inhibitors; note: % is set by controls: 0 for no effect and ±100 for the full control effect
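First compound was added to culture medium, then infected red cells at 0.1% parasitemia and 2% hematocrit (final). After incubation at 37 C under 5% CO2, luciferase detection reagent was dispensed and light output recorded.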
SARS PLP yeast: qHTS of Yeast-based Assay for SARS-CoV PLP; S. cerevisiae expressing SARS-CoV PLpro, growth rescue; Potency, µM (highest dose often 32.9 µM), without a hit: top-dose activity, positive = growth rescue, usual class: activators; hit rate 0.19% among 330,000; calls by dose curve; note: 0% is about no effect; nearly all actives have a fitted effect of over 55% in size
Numbers without * were called inactive; [ ] = another dose, or the depositor's remark. Compounds with a hit are over-represented: about 9.4% of the library has one in this group of screens. Unless noted, calls come from the whole dose curve; as a rule, active = well fitted curve in the direction sought with a large enough effect; inconclusive = small, poorly fitted or top-dose-only effect, or another doubt; inactive = no such curve, though single readings can be large; an effect the other way counts as inactive or inconclusive. Potency is the fitted concentration of half-maximal effect.

How did O=C(CN1CCN(S(=O)(=O)c2ccc(Br)s2)CC1)N1CCc2ccccc21 do in these assays?
AMA1-RON2 inh: 7%

How did CC(C)C(NC(=O)Cc1ccccc1[N+](=O)[O-])C(C)C do in these assays?
AMA1-RON2 inh: 5%; Pf growth 96h: 12µM*; Pf growth 48h: -3%; SARS PLP yeast: 12%

Results for CC(C)NC(=O)C1(C)CCN1C(=O)c1c(F)cccc1F (centres undefined) ?
AMA1-RON2 inh: 7%

How did C#CCOCCOCCOCCNc1nc(N2CCN(C(=O)CCCCCCCCCCNC(=O)Cn3cc(C[C@@H](C)O)nn3)CC2)nc(N2CCN(C(=O)CCCCCCCCCCNC(=O)[C@@H]([C@H](C)O)n3cc(C)nn3)CC2)n1 do in these assays?
AMA1-RON2 inh: 9%; Pf growth 96h: 0.083µM*; Pf growth 48h: 0.074µM*; SARS PLP yeast: -22%

What do the screens show for `CN1C(=O)NC(NC(=O)c2ccco2)(C(F)(F)F)C1=O` (centres undefined)?
AMA1-RON2 inh: -19%; Pf growth 96h: 37%; Pf growth 48h: inconclusive; SARS PLP yeast: -1%

What do the screens show for `O=C(C1CCN(S(=O)(=O)c2cccc3nsnc23)CC1)N1CCN(c2ccccc2F)CC1`?
AMA1-RON2 inh: -18%; Pf growth 96h: 2.6µM*; Pf growth 48h: -3%; SARS PLP yeast: 7%

How did Cc1c(C(=O)OCC(=O)NC(=O)NC2CCCCC2)cccc1[N+](=O)[O-] do in these assays?
AMA1-RON2 inh: 4%; SARS PLP yeast: -10%

How did Cc1ccc(S(=O)(=O)c2cc(N3CCOCC3)nc(-c3ccccc3)n2)cc1 do in these assays?
AMA1-RON2 inh: 15%; Pf growth 96h: 8.3µM*; Pf growth 48h: inconclusive; SARS PLP yeast: -5%

What do the screens show for `Cc1cccc(NC(=O)C2CCCN(S(=O)(=O)c3c(C)nn(C)c3C)C2)c1` (centres undefined)?
AMA1-RON2 inh: 0%

What do the screens show for `Cc1c(C(=O)N2CCCCC2)oc2ccc(S(=O)(=O)N3CC(C)CC(C)C3)cc12` (centres undefined)?
AMA1-RON2 inh: -9%; Pf growth 96h: 12µM*; Pf growth 48h: inconclusive; SARS PLP yeast: 1%

Results for O=[N+]([O-])c1ccccc1/C=N/n1c(-c2ccccc2)n[nH]c1=S ?
AMA1-RON2 inh: 80%; Pf growth 96h: inconclusive; Pf growth 48h: 67%; SARS PLP yeast: 7%

What do the screens show for `Cc1ccc(-c2nnc(NCc3nc4ccccc4[nH]3)c3ccccc23)cc1S(=O)(=O)N1CCCCC1`?
AMA1-RON2 inh: 26%; Pf growth 96h: 13µM*; Pf growth 48h: inconclusive; SARS PLP yeast: -7%

Results for Cc1ccc(N/C(C(Cl)=C(Cl)Cl)=C(/Cl)[N+](=O)[O-])c(C)c1 ?
AMA1-RON2 inh: inconclusive; Pf growth 96h: inconclusive; Pf growth 48h: inconclusive; SARS PLP yeast: -71%

What do the screens show for `CC(C)(C)c1csc(NC(=O)Cc2ccc(S(=O)(=O)N3CCOCC3)s2)n1`?
AMA1-RON2 inh: 8%; Pf growth 96h: 10µM*; Pf growth 48h: inconclusive; SARS PLP yeast: -4%

How did CCOC(=O)CN1C(=O)C(CC)Oc2ccc(Cl)cc21 (centres undefined) do in these assays?
AMA1-RON2 inh: 15%; Pf growth 96h: inconclusive; Pf growth 48h: -4%; SARS PLP yeast: 3%

What do the screens show for `CCN(CC)S(=O)(=O)c1ccc(C(=O)NCCCN=C2NS(=O)(=O)c3ccccc32)cc1`?
AMA1-RON2 inh: -14%; Pf growth 96h: 8.3µM*; Pf growth 48h: inconclusive; SARS PLP yeast: 1%

How did CCCN(CC(=O)Nc1ccccc1C)C(=O)c1oc2ccc(OCC)cc2c1C do in these assays?
AMA1-RON2 inh: -6%; Pf growth 96h: 7.4µM*; Pf growth 48h: 2.9µM*

Results for C=Cc1cccc(NC(=O)c2ccc(NC(=O)c3ccco3)cc2)c1 ?
AMA1-RON2 inh: -9%; Pf growth 96h: 1.5µM*; Pf growth 48h: -5%; SARS PLP yeast: -1%

Results for Cc1c(Cc2ccccc2)c(=O)oc2cc(OC(C)C(=O)NCC3CCC(C(=O)O)CC3)c(Cl)cc12 (centres undefined) ?
AMA1-RON2 inh: -1%; Pf growth 96h: 10µM*; Pf growth 48h: -15%; SARS PLP yeast: -5%

Results for CCCNC(=O)COc1coc(CN2CCN(c3ccccc3)CC2)cc1=O ?
AMA1-RON2 inh: -3%; Pf growth 96h: inconclusive; Pf growth 48h: 11%; SARS PLP yeast: 0%

What do the screens show for `Cc1c(C(=O)NCC2COc3ccccc3O2)oc2ccc(S(=O)(=O)N3CCOCC3)cc12` (centres undefined)?
AMA1-RON2 inh: -2%; Pf growth 96h: 22%; Pf growth 48h: inconclusive; SARS PLP yeast: 1%

How did COc1cc2ncnc(NCc3ccc4c(c3)OCO4)c2cc1OC do in these assays?
AMA1-RON2 inh: -7%; Pf growth 96h: inconclusive; Pf growth 48h: 12µM*; SARS PLP yeast: 0%

How did COc1cccc(/C(C#N)=C/c2c(-c3ccc(Cl)cc3)nc3c(C)cccn23)c1 do in these assays?
AMA1-RON2 inh: -29%; Pf growth 96h: inconclusive; Pf growth 48h: 1.3µM*; SARS PLP yeast: -14%

Results for Cc1ccc(N(CC(=O)Nc2ccccc2-c2ccccc2)S(=O)(=O)c2ccccc2)cc1 ?
AMA1-RON2 inh: -8%; Pf growth 96h: 6.6µM*; Pf growth 48h: inconclusive; SARS PLP yeast: 14%

Results for Cc1nc2sc3c(c2c(=O)o1)CCCC3 ?
AMA1-RON2 inh: 14%; Pf growth 96h: 2.1µM*; Pf growth 48h: 22%; SARS PLP yeast: -5%

How did COCCN1C=C(C(=O)OC)C(c2cc(Br)c(OC)c(OC)c2)C(C(=O)OC)=C1 do in these assays?
AMA1-RON2 inh: 31%; Pf growth 96h: 4%; Pf growth 48h: 3.3µM*; SARS PLP yeast: 0%

How did Cc1[nH]c2ccccc2c1C(=O)CN1CCC(C)CC1 do in these assays?
AMA1-RON2 inh: inconclusive; Pf growth 96h: -35%; Pf growth 48h: -1%; SARS PLP yeast: -2%

Results for Cc1ccc(Nc2nc(NCCCN3CCOCC3)nc(N)c2[N+](=O)[O-])cc1C ?
AMA1-RON2 inh: -13%; Pf growth 96h: inconclusive; Pf growth 48h: inconclusive; SARS PLP yeast: -7%

How did NC(=S)N=Nc1c(O)[nH]c2c(Cl)cc(Cl)cc12 do in these assays?
AMA1-RON2 inh: 49%

What do the screens show for `CCCN1CCC(N(CCc2ccccc2)Cc2ccccc2)CC1`?
AMA1-RON2 inh: -6%; Pf growth 96h: 12µM*; Pf growth 48h: inconclusive; SARS PLP yeast: 0%

What do the screens show for `CC1CCCN(C2=C(NS(=O)(=O)c3ccc(Cl)cc3)C(=O)c3ccccc3C2=O)C1` (centres undefined)?
AMA1-RON2 inh: inconclusive; Pf growth 96h: 12µM*; Pf growth 48h: inconclusive; SARS PLP yeast: -8%

What do the screens show for `Cc1ccccc1CCNC(=O)c1cc(C2CC2)nc2c1cnn2C(C)C`?
AMA1-RON2 inh: 20%; Pf growth 96h: 13µM*; Pf growth 48h: 12µM*; SARS PLP yeast: 7%

What do the screens show for `COc1ccc(OC)c(C2C(C(=O)Nc3ccccc3OC)=C(C)Nc3nc(CCCO)nn32)c1` (centres undefined)?
AMA1-RON2 inh: 19%; Pf growth 96h: inconclusive; SARS PLP yeast: 3%

Results for C=CCOc1c(Br)cc(CNc2ccc(NC(=O)C(C)C)c(OC)c2)cc1OCC ?
AMA1-RON2 inh: -5%[11.6 µM]; Pf growth 96h: inconclusive; Pf growth 48h: 9.3µM*; SARS PLP yeast: 1%

Bioassay records (PubChem)
